According to PubChem BioAssay:

Biological target: Focal adhesion kinase 1 (Homo sapiens) (UniProt Q05397)
Experiment: PTK2 protein binding on printed compound slides – biochemical, small-molecule microarray, 635/667 nm fluorescence, BSA, DTT, primary screen (AID 1130);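 further: composite of spot emission at 667 nm and signal to noise over triplicate slides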
Conditions: 635 nm fluorescence, higher = more signal

Focal adhesion kinase 1 (Homo sapiens), sequence (Q05397 whole entry, looked up): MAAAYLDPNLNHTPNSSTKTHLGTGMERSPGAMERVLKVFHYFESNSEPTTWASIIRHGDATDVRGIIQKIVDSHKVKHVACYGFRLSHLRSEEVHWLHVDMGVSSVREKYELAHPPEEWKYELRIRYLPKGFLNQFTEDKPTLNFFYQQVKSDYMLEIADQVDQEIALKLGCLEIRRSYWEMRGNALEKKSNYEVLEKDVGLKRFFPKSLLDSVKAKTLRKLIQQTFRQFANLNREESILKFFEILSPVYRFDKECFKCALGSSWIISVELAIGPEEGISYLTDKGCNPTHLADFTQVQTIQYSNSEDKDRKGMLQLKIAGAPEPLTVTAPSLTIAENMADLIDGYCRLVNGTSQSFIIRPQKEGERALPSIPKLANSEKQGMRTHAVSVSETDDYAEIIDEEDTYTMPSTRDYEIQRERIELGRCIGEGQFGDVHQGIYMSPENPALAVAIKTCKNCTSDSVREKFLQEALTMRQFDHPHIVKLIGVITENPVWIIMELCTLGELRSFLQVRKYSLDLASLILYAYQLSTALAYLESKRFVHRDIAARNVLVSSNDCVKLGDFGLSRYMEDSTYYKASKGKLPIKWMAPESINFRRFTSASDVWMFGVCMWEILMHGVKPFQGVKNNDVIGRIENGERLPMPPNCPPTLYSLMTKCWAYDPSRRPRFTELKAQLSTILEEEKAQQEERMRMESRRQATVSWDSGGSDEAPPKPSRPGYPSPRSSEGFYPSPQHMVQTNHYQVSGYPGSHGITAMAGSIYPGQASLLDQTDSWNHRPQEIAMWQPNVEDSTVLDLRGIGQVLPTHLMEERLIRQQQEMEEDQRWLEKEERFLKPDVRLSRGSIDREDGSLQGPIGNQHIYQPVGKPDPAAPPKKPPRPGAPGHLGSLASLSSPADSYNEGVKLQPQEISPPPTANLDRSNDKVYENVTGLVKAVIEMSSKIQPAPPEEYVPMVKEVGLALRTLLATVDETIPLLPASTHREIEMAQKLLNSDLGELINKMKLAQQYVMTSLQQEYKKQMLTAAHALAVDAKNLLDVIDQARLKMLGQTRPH

| SMILES | composite z-score |
| --- | --- |
| COc1cc(NN2C(C(O)c3ccco3)C=CC3C(=O)N(c4ccccc4)C(=O)C32)cc(OC)c1OC (configuration not stated) | 0.21 |
| COC(=O)[C@@]1(Cc2ccc(OC)cc2)[C@H]2c3cc(C(=O)N(C)C)n(CCc4ccccn4)c3C[C@H]2CN1C(=O)c1ccccc1 | 0.933 |
| O=C(NC1CC1)[C@@H]1c2ccccc2C(=O)N(Cc2ccccc2Cl)[C@H]1c1ccc(CO)cc1 | 1.06 |
| COC(=O)[C@@]1(Cc2ccc(F)cc2)[C@H]2c3cc(C(=O)N(C)C)n(Cc4ccccc4)c3C[C@H]2CN1C(=O)c1ccccc1 | -0.109 |
| O=C1C2C=CC(C(O)CCc3ccccc3)N(Nc3ccccc3F)C2C(=O)N1c1ccccc1 (configuration not stated) | 1.01 |
| C=C[C@H](CO[Si](CC)(CC)CC)N(Cc1ccc(OC(C)=O)c(OC)c1)S(=O)(=O)c1ccc(Br)cc1 | 1.76 |
| O=C1O[C@@H](c2ccccc2)[C@@H](c2ccccc2)N2[C@@H](c3ccccc3OCCO)[C@]3(C(=O)Nc4ccc(C#CC5=CCCCC5)cc43)[C@@H](C(=O)N3CCCCCCC3)[C@H]12 | 3.35 |
| CCOC(=O)[C@H]1C/C=C/C[C@H](C(=O)OCC)C(=O)O[C@H]2[C@@H](OC)O[C@H](CO)[C@@H](OC(=O)c3c(OC)cccc3OC)[C@@H]2OC1=O | 0.523 |
| CCC(CC)C(O)C1C=CC2C(=O)NC(=O)C2N1Nc1ccc(Cl)cc1Cl (configuration not stated) | 0.383 |
| CCOC(=O)C[C@H]1[C@H](OC(=O)c2ccc(C(=O)c3ccccc3)cc2)[C@@H](NC(=O)c2ccc3ccccc3c2)c2cc(OCCCO)ccc2N1C(=O)Cc1ccc(OC)cc1 | 0.222 |
| COC(=O)[C@@]1(CCC(=O)OC(C)(C)C)N=C(c2ccc(OCCCO)cc2)O[C@H]1c1ccccc1N=[N+]=[N-] | 0.723 |
| COC(=O)[C@@]1(Cc2ccc(OC)cc2)[C@H]2c3cc(C(=O)N(C)C)n(Cc4ccccn4)c3C[C@H]2CN1C(=O)c1ccccc1 | 1.44 |
| CCCC[C@@H]1C[C@H]1[C@@H](NC(=O)c1ccccc1)c1ccc(C(=O)OC)cc1 | 0.0213 |
| CCCCCCc1nc(-c2ccc(OC)nc2)cc2c1[Si](C(C)C)(C(C)C)O[C@H]2c1ccccc1 | 0.0202 |
| COC(=O)C(CC#Cc1ccc2c(c1)[C@]1(C(=O)N2)[C@H](C(=O)Nc2nc3ccccc3s2)[C@H]2C(=O)O[C@H](c3ccccc3)[C@H](c3ccccc3)N2[C@@H]1c1ccccc1OCCO)C(=O)OC | 1.04 |
| CN(C)C(=O)[C@@]1(CCS(=O)(=O)c2ccccc2)COC(c2ccc(OCCCO)cc2)=N1 | 0.119 |
| COc1ccc(C#Cc2ccc3c(c2)[C@]2(C(=O)N3)[C@H](C(=O)Nc3nc4ccccc4s3)[C@H]3C(=O)O[C@H](c4ccccc4)[C@H](c4ccccc4)N3[C@@H]2c2ccc(O)cc2)cc1 | 0.289 |
| C=C(CC1([C@@H](NP(=O)(c2ccccc2)c2ccccc2)[C@H]2C[C@@H]2CCCC)CC1)c1ccccc1 | 0.0976 |
| C=CCN1C(=O)[C@@]2(CC=C)N=C(c3ccc(OCCCO)cc3)O[C@H]2c2ccccc21 | 0.743 |
| CCCC[C@@H]1C[C@H]1[C@@H](NC(=O)c1ccco1)c1ccc(-c2ccccc2)cc1 | 0.218 |
| C=C(C)[C@@H]1CC=C(C(O)C2C=CC3C(=O)N(C)C(=O)C3N2Nc2ccccc2)CC1 (some centres not stated) | 0.427 |
| O=C1C2C=CC(C(O)Cc3ccccc3)N(n3cnnc3)C2C(=O)N1Cc1ccccc1 (configuration not stated) | -0.249 |
| C=C(COC)/C(=C/C[C@@H](OC(C)=O)c1ccc(OCCO)cc1)c1cnc2ccccc2c1 | -0.514 |
| COCCOC(=O)N1C(=O)[C@@]2(c3cc(C#CCNC(N)=O)ccc31)[C@H](C(=O)N1CCN(c3ncccn3)CC1)[C@H]1C(=O)O[C@H](c3ccccc3)[C@H](c3ccccc3)N1[C@@H]2c1ccc(OCCO)cc1 | -0.171 |
| C=CCOC(=O)[C@@H]1[C@H]2C(=O)O[C@H](c3ccccc3)[C@H](c3ccccc3)N2[C@H](c2ccc(OCCOC(=O)[C@@H]3C[C@@H]4C(=O)NCC(=O)N4[C@@H]3c3ccc(O)cc3)cc2)[C@@]12C(=O)Nc1ccc(I)cc12 | 0.823 |
| CC#CC(=O)Oc1ccccc1C=CC(=O)OCC | -0.0142 |
| CCCC[C@@H]1C[C@H]1[C@@H](NC(=O)c1ccco1)c1ccccc1C(F)(F)F | 0.57 |

System: Fibrinogen (Alexa647-labelled)
Experiment: Alexa647-fibrinogen binding to printed small molecules – biochemical, small-molecule microarray, 635/667 nm fluorescence, artefact control for SMM control-protein annotation, profiling panel (AID 1131);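 further: z-score merges 667 nm fluorescence with per-spot signal-to-noise over triplicate slides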
Conditions: fibrinogen-A647 binding fluorescence, higher = more signal

| SMILES | composite z-score |
| --- | --- |
| COCCOC(=O)N1C(=O)[C@@]2(c3ccccc31)[C@H](c1ccc(O)cc1)N1[C@H](c3ccccc3)[C@H](c3ccccc3)OC(=O)[C@H]1[C@@H]2C(=O)Nc1nc2ccccc2s1 | 0.961 |
| C=CCOC(=O)[C@H]1[C@@H]2C(=O)O[C@@H](c3ccccc3)[C@@H](c3ccccc3)N2[C@@H](c2ccc(OCCOC(=O)[C@H]3C[C@H]4C(=O)N[C@@H](CCCCN(C)C)C(=O)N4[C@H]3c3ccc(O)cc3)cc2)[C@]12C(=O)Nc1ccc(I)cc12 | 0.991 |
| NC(=O)[C@@H]1[C@H]2C(=O)O[C@H](c3ccccc3)[C@H](c3ccccc3)N2[C@H](c2ccc(O)cc2)[C@@]12C(=O)Nc1ccccc12 | -0.538 |
| CC(C)C[C@@H]1NC(=O)[C@H](C(C)C)NC(=O)[C@@]23C(=O)N[C@@H](Cc4ccccc4)C2[C@H](C)[C@@]2(C)O[C@H]2C3/C=C/CC/C=C/CNC1=O (some centres not stated) | 0.972 |
| COC(=O)C(CC#Cc1ccc2c(c1)[C@]1(C(=O)N2)[C@H](c2ccc(OCCO)cc2)N2[C@H](c3ccccc3)[C@H](c3ccccc3)OC(=O)[C@H]2[C@@H]1C(=O)Nc1nc2ccccc2s1)C(=O)OC | 0.998 |
| O=C1NC(=O)C2C1C=CC(C(O)c1cc(C(F)(F)F)cc(C(F)(F)F)c1)N2Nc1ccccn1 (configuration not stated) | 0.604 |
| Cc1ccc(S[C@]2(C(=O)NCCCN(C)C)CC(=O)N(Cc3cc(C(F)(F)F)cc(C(F)(F)F)c3)[C@@H]2c2ccc(CO)cc2I)cc1 | -0.604 |
| C=C(C(=O)CC[C@@H](OC(=O)c1cccnc1)c1ccccc1OCCO)C(C)C | 0.0673 |
| COc1cc(NN2C(C(O)c3ccco3)C=CC3C(=O)N(c4ccccc4)C(=O)C32)cc(OC)c1OC (configuration not stated) | -0.0129 |
| COC(=O)[C@@]1(Cc2ccc(OC)cc2)[C@H]2c3cc(C(=O)N(C)C)n(CCc4ccccn4)c3C[C@H]2CN1C(=O)c1ccccc1 | -1.04 |
| O=C(NC1CC1)[C@@H]1c2ccccc2C(=O)N(Cc2ccccc2Cl)[C@H]1c1ccc(CO)cc1 | 0.57 |
| COC(=O)[C@@]1(Cc2ccc(F)cc2)[C@H]2c3cc(C(=O)N(C)C)n(Cc4ccccc4)c3C[C@H]2CN1C(=O)c1ccccc1 | 0.91 |
| O=C1C2C=CC(C(O)CCc3ccccc3)N(Nc3ccccc3F)C2C(=O)N1c1ccccc1 (configuration not stated) | 0.434 |
| C=C[C@H](CO[Si](CC)(CC)CC)N(Cc1ccc(OC(C)=O)c(OC)c1)S(=O)(=O)c1ccc(Br)cc1 | 0.967 |
| O=C1O[C@@H](c2ccccc2)[C@@H](c2ccccc2)N2[C@@H](c3ccccc3OCCO)[C@]3(C(=O)Nc4ccc(C#CC5=CCCCC5)cc43)[C@@H](C(=O)N3CCCCCCC3)[C@H]12 | 0.487 |
| CCOC(=O)[C@H]1C/C=C/C[C@H](C(=O)OCC)C(=O)O[C@H]2[C@@H](OC)O[C@H](CO)[C@@H](OC(=O)c3c(OC)cccc3OC)[C@@H]2OC1=O | 0.661 |
| CCC(CC)C(O)C1C=CC2C(=O)NC(=O)C2N1Nc1ccc(Cl)cc1Cl (configuration not stated) | 0.952 |
| CCOC(=O)C[C@H]1[C@H](OC(=O)c2ccc(C(=O)c3ccccc3)cc2)[C@@H](NC(=O)c2ccc3ccccc3c2)c2cc(OCCCO)ccc2N1C(=O)Cc1ccc(OC)cc1 | 0.424 |

| SMILES | composite z-score |
| --- | --- |
| COC(=O)[C@@]1(CCC(=O)OC(C)(C)C)N=C(c2ccc(OCCCO)cc2)O[C@H]1c1ccccc1N=[N+]=[N-] | 0.942 |
| COC(=O)[C@@]1(Cc2ccc(OC)cc2)[C@H]2c3cc(C(=O)N(C)C)n(Cc4ccccn4)c3C[C@H]2CN1C(=O)c1ccccc1 | 0.547 |
| CCCC[C@@H]1C[C@H]1[C@@H](NC(=O)c1ccccc1)c1ccc(C(=O)OC)cc1 | 0.0563 |
| CCCCCCc1nc(-c2ccc(OC)nc2)cc2c1[Si](C(C)C)(C(C)C)O[C@H]2c1ccccc1 | -0.51 |
| COC(=O)C(CC#Cc1ccc2c(c1)[C@]1(C(=O)N2)[C@H](C(=O)Nc2nc3ccccc3s2)[C@H]2C(=O)O[C@H](c3ccccc3)[C@H](c3ccccc3)N2[C@@H]1c1ccccc1OCCO)C(=O)OC | 0.964 |
| CN(C)C(=O)[C@@]1(CCS(=O)(=O)c2ccccc2)COC(c2ccc(OCCCO)cc2)=N1 | 0.993 |
| COc1ccc(C#Cc2ccc3c(c2)[C@]2(C(=O)N3)[C@H](C(=O)Nc3nc4ccccc4s3)[C@H]3C(=O)O[C@H](c4ccccc4)[C@H](c4ccccc4)N3[C@@H]2c2ccc(O)cc2)cc1 | 0.997 |
| C=C(CC1([C@@H](NP(=O)(c2ccccc2)c2ccccc2)[C@H]2C[C@@H]2CCCC)CC1)c1ccccc1 | 0.746 |
| C=CCN1C(=O)[C@@]2(CC=C)N=C(c3ccc(OCCCO)cc3)O[C@H]2c2ccccc21 | 0.576 |
| CCCC[C@@H]1C[C@H]1[C@@H](NC(=O)c1ccco1)c1ccc(-c2ccccc2)cc1 | -0.275 |
| C=C(C)[C@@H]1CC=C(C(O)C2C=CC3C(=O)N(C)C(=O)C3N2Nc2ccccc2)CC1 (some centres not stated) | 0.262 |
| O=C1C2C=CC(C(O)Cc3ccccc3)N(n3cnnc3)C2C(=O)N1Cc1ccccc1 (configuration not stated) | 0.573 |
| C=C(COC)/C(=C/C[C@@H](OC(C)=O)c1ccc(OCCO)cc1)c1cnc2ccccc2c1 | 0.869 |
| COCCOC(=O)N1C(=O)[C@@]2(c3cc(C#CCNC(N)=O)ccc31)[C@H](C(=O)N1CCN(c3ncccn3)CC1)[C@H]1C(=O)O[C@H](c3ccccc3)[C@H](c3ccccc3)N1[C@@H]2c1ccc(OCCO)cc1 | 0.931 |
| C=CCOC(=O)[C@@H]1[C@H]2C(=O)O[C@H](c3ccccc3)[C@H](c3ccccc3)N2[C@H](c2ccc(OCCOC(=O)[C@@H]3C[C@@H]4C(=O)NCC(=O)N4[C@@H]3c3ccc(O)cc3)cc2)[C@@]12C(=O)Nc1ccc(I)cc12 | 0.342 |
| CC#CC(=O)Oc1ccccc1C=CC(=O)OCC | -0.0002 |
| CCCC[C@@H]1C[C@H]1[C@@H](NC(=O)c1ccco1)c1ccccc1C(F)(F)F | 0.349 |
